HP1b chromo inh: HTS for Inhibitors of HP1-beta Chromodomain Interactions with Methylated Histone Tails; Chromobox protein homolog 1 (Homo sapiens), P83916; AlphaScreen HP1-beta / biotin-H3K9me3 peptide binding; Potency, µM (top dose mostly 114 µM), without a hit: at the highest dose activity change, negative = inhibition, most hits filed as inhibitors; 390,000 compounds, 0.56% hits; AID 540317, 2011; further: nearly all actives have a fitted effect of over 70% in size
Target sequence (P83916 whole entry, looked up): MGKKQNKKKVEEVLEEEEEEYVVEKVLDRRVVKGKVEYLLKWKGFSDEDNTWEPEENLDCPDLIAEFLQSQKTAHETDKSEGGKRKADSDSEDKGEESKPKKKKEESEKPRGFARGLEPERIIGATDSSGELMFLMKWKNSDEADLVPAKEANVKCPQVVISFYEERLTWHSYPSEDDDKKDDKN
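AlphaScreen: HP1-beta (50 nM) preformed 30 min with biotin-H3(1-18)K9me3 peptide (50 nM) in PBS pH 7.4, 0.01% Tween-20. Compound added for 30 min at RT, then streptavidin donor/nickel chelate acceptor beads (10 ug/mL) for 30 min.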
G9a inh: qHTS Assay for Inhibitors of Histone Lysine Methyltransferase G9a; Potency, µM (doses to about 102 µM), inactives show at the top dose activity, negative = inhibition, actives largely listed as inhibitors; G9a H3K9 monomethylation, AlphaScreen, 2 h; Histone-lysine N-methyltransferase EHMT2 (Homo sapiens), Q96KQ7; 350,000 compounds, 8.8% hits; further: on the % scale 0 is the no-effect control and ±100 the full control effect; nearly all actives have a fitted effect of over 75% in size
Target sequence (Q96KQ7 913-1193 limits assumed): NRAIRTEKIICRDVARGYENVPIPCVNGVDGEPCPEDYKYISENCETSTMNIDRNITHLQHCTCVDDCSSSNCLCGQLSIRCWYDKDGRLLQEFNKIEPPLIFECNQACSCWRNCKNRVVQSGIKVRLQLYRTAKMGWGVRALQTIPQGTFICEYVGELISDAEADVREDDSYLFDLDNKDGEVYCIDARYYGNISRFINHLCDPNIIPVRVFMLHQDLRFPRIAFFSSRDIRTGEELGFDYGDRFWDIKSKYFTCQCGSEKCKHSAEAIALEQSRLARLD
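AlphaScreen detection with an anti-monomethyl H3K9 antibody quantified product after a 2 h room-temperature reaction containing 500 nM biotinylated H3K9 peptide, 20 µM SAM and 20 nM enzyme, which had been preincubated 15 min with compound.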
JMJD2A Tudor inh: qHTS Assay for Inhibitors of JMJD2A-Tudor Domain; AID 504339, 2011; Potency, µM (top dose mostly 114 µM), for inactives: top-dose activity change, negative = inhibition, usual class: inhibitors; Lysine-specific demethylase 4A (Homo sapiens), O75164; 390,000 compounds, 4.4% hits; AlphaScreen JMJD2A-Tudor / H3K4me3 peptide binding; further: on the % scale 0 is the no-effect control and ±100 the full control effect; nearly all actives have a fitted effect of over 50% in size
Sfp PPTase inh: qHTS Assay for Inhibitors of Bacillus subtilis Sfp phosphopantetheinyl transferase (PPTase) | 4'-phosphopantetheinyl transferase ffp (Bacillus subtilis), Q9F4F7 | Biochemical Sfp PPTase activity, qHTS | Potency, µM, for inactives: largest response in the series, negative = inhibition, usual class: inhibitors | 310,000 compounds, 3.5% hits | AID 1490, 2009;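 further: the enzyme is Sfp with the accession as filed and its product quenches rhodamine fluorescence; 0% = enzyme reaction without inhibitor and -100% = no enzyme wells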
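With Hepes-Na pH 7.6 buffer containing 10 mM MgCl2, Sfp (15 nM) modified BHQ-2-YbbR (12.5 uM) using rhodamine-CoA (5 uM). Two reads 30 minutes apart at 525/598 nm yielded each well's rate.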
BAZ2B block: qHTS Assay for Inhibitors of BAZ2B; Potency, µM (doses to about 114 µM), for the others: at the top dose activity change, negative = inhibition, usual class: inhibitors; AID 504333, 2011; AlphaScreen BAZ2B-H3K14Ac peptide displacement; Bromodomain adjacent to zinc finger domain protein 2B (Homo sapiens), Q9UIF8; 360,000 compounds, 4.4% hits; further: on the % scale 0 is the no-effect control and ±100 the full control effect; nearly all actives have a fitted effect of over 60% in size
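In this displacement format the biotinylated H3(5-23) peptide acetylated at Lys14 serves as ligand at 50 nM, with BAZ2B at 50 nM in PBS pH 7.4 containing 0.01% Tween-20. Donor and acceptor beads are 10 ug/mL final.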
L3MBTL1 inh: qHTS Assay for the Inhibitors of L3MBTL1; Lethal(3)malignant brain tumor-like protein 1 (Homo sapiens), Q9Y468; AlphaScreen L3MBTL1–H3K9me1 peptide binding; Potency, µM (series often up to 57.1 µM), for inactives: at the top dose activity, negative = inhibition, usual class: inhibitors; 230,000 compounds, 0.66% hits; AID 485360, 2010; further: on the % scale 0 is the no-effect control and ±100 the full control effect; nearly all actives have a fitted effect of over 60% in size
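Displacement of a biotinylated histone H3(1-15) peptide monomethylated at Lys9 (75 nM) from L3MBTL1 (50 nM) was measured by AlphaScreen after a 30 min room-temperature compound incubation; cefsulodin titration served as intraplate control.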
An asterisk follows results filed as active; ? = inconclusive; . = not tested or not shown; [ ] = another dose, or the depositor's remark. Hits are enriched below; roughly 12% of the tested compounds scored in any of these assays. The call rests on the fitted dose curve; in most records, active means well fitted curve in the direction sought with a large enough effect; inconclusive means small, poorly fitted or top-dose-only effect, or another doubt; inactive means no such curve, though single readings can be large; an effect the other way counts as inactive or inconclusive. Potency means the concentration at half of the fitted maximal effect.

SMILES	HP1b chromo inh	G9a inh	JMJD2A Tudor inh	Sfp PPTase inh	BAZ2B block	L3MBTL1 inh
CCCCCCCCn1c2c(c(=N)c3ccccc31)CCC2	8%	-26%	-17%	13%	-1%	1%
Cn1c(=O)n(C)c2cc(N3CCOCC3)c(NC(=O)c3ccc(Cl)cc3)cc21	13%	14%[59 µM]	10%	.	-17%	.
Nc1nc(N)nc(-c2ccc(Cl)cc2)n1	7%	-2%	-12%	9%	79µM*	.
CN1CCN(c2ccc(NC(=O)c3ccc(-c4cccc([N+](=O)[O-])c4)o3)cc2)CC1	?	?	?	-17%	45µM*	-20%[11.4 µM]
Cc1ccc(Nc2nc3ccc(C)cc3nc2-n2nc(C)cc2C)c(C)c1	165%	83%[59 µM]	93%	.	31%	.
Cc1cc(C)c(COc2ccc(/C=N/n3c(C)n[nH]c3=S)cc2)c(C)c1	?	?	79µM*	50µM*	?	-15%
COc1ccccc1-c1nc2c(c(SCC(=O)Nc3ccc(C)c(C)c3)n1)Cc1c(CO)cnc(C)c1O2	-2%	?	-18%	.	-21%	.
C#CCOCCOCCOCCNc1nc(N2CCN(C(=O)[C@H](C)n3cc(CCCN=C(N)N)nn3)CC2)nc(N2CCN(C(=O)[C@H](CCCCN)n3cc(CCCC)nn3)CC2)n1	.	4.5µM*	.	4%	?	-5%
CCOC(=O)N1CCN(C2=C(NS(=O)(=O)c3ccc(C)cc3)C(=O)c3ccccc3C2=O)CC1	20µM*	22µM*	22µM*	79µM*	8.9µM*	.
CC(C)c1ccc2c(c1)C1(NN=C(c3ccccc3)S1)C(=O)N2 (stereo unspecified)	?	18µM*	71µM*	-11%	10µM*	?
CSCC[C@H](NC(=O)[C@H](CCC(N)=O)NC(=O)[C@H](CCCCN)NC(=O)[C@H](CCCNC(=N)N)NC(=O)[C@H](Cc1ccc(O)cc1)NC(=O)[C@H](CCCNC(=N)N)NC(=O)[C@H](CO)NC(=O)[C@H](Cc1ccc(O)cc1)NC(=O)[C@H](CO)NC(=O)[C@H](CC(=O)O)NC(=O)[C@@H](NC(=O)[C@@H](N)Cc1ccccc1)[C@@H](C)O)C(=O)N[C@@H](C)C(=O)N[C@H](C(=O)N[C@@H](CCCCN)C(=O)N[C@@H](CCCCN)C(=O)N[C@@H](Cc1ccc(O)cc1)C(=O)N[C@@H](CC(C)C)C(=O)N[C@@H](C)C(=O)N[C@@H](C)C(=O)N[C@H](C(=O)N[C@@H](CC(C)C)C(=O)NCC(=O)N[C@@H](CCCCN)C(=O)N[C@@H](CCCNC(=N)N)C(=O)N[C@@H](Cc1ccc(O)cc1)C(=O)N[C@@H](CCCCN)C(=O)N[C@@H](CCC(N)=O)C(=O)N[C@@H](CCCNC(=N)N)C(=O)N[C@H](C(=O)N[C@@H](CCCCN)C(=O)N[C@@H](CC(N)=O)C(=O)N[C@@H](CCCCN)C(N)=O)C(C)C)C(C)C)C(C)C	.	.	.	-18%	.	.
CCc1ccc(S(=O)(=O)/N=C2\C=C(Nc3cccc(C(=O)O)c3)C(=O)c3ccccc32)cc1	?	14µM*	18µM*	-18%	10µM*	.
COc1cc2c(cc1OC)CN(Cc1cc(OC)c3c(c1)OCO3)CC2	-9%	?	8.9µM*	?	50µM*	.
Cc1ccc(C(=O)c2no[n+]([O-])c2C(=O)c2ccc(C)cc2)cc1	-13%	40µM*	-23%	?	?	0%
Cc1ccc2c(c1)N/C(=C(\C=C(/Cl)[N+](=O)[O-])[N+](=O)[O-])N2	.	22µM*	.	35µM*	-27%	-21%
CCCC(=O)Oc1c(Sc2ccc(C)cc2)c(C)nn1-c1ccccc1	89%	2µM*	-6%	.	37%	.
Cc1ccc(/C=C2\SC(=S)N(NS(=O)(=O)c3ccc(C)cc3)C2=O)cc1	-5%	.	?	-4%	50µM*	-7%
CC(C)Oc1ccc(C(=O)Nc2c(C(=O)Nc3cccc(F)c3)oc3ccccc23)cc1	18%	?	-8%	.	-2%	.
COCCNc1nnc(SCC(=O)Nc2cc(-c3ccccc3)nn2-c2ccccc2)s1	15%	79µM*	-36%	2%	-38%	-3%
CN(C)C(=S)Nc1ccc2c(c1)OCO2	-35%	8.9µM*	-3%	22µM*	-22%	0%
COc1ccccc1C(=O)Nc1ncc2c(n1)CC(c1ccco1)CC2=O (stereo unspecified)	8%	50µM*	-30%	-26%	50µM*	?
CCC/C=C(\CCC)C(NS(=O)(=O)c1ccc(C(F)(F)F)cc1)c1ccc(-c2ccccc2)cc1 (stereo unspecified)	.	.	.	28%	.	.
CCOc1cccc2c1Oc1nc(-c3ccccc3)nc(SCC(=O)Nc3ccc(F)cc3)c1C2	25%	?	-10%	.	-5%	.
O=[N+]([O-])c1ccc([C@H](O)[C@H](CO)N=Cc2ccccc2O)cc1	50%	8.9µM*	-27%	-14%	-2%	.
Cc1cccc(NC(=O)CSc2ncc3c(n2)-c2ccccc2N(Cc2ccc(F)cc2)S3(=O)=O)c1C	-5%	0%[59 µM]	-15%	.	?	.
O=C(O)CCCNc1cc(N2CCN(C(=O)c3ccco3)CC2)c2noc3c2c1C(=O)c1ccccc1-3	35µM*	10µM*	35µM*	-3%	18µM*	.

Screening results from PubChem.
